Results published in PubChem BioAssay (NCI).
Compounds without any hit were thinned out: in the full panel of roughly 83,000, 20% have a hit.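 Single-concentration screen, 48 h exposure, 96-well plates. Endpoint: percent growth. Below 10 = active.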 Activity calls are given as the source filed them.

Columns and labels:
Experiment in all cases: NCI-60 one-dose screen, 48 h (100 = growth as untreated, 0 = no growth, -100 = all killed)
Details in all cases: 10 µM unless noted
T-47D breast = test system: T-47D breast
BT-549 breast = test system: BT-549 breast
MDA-MB-435 melanoma = test system: MDA-MB-435 melanoma
SW-620 colon = test system: SW-620 colon
MCF7 breast = test system: MCF7 breast
HCT-116 colon = test system: HCT-116 colon
HCC-2998 colon = test system: HCC-2998 colon
KM12 colon = test system: KM12 colon
MDA-MB-468 breast = test system: MDA-MB-468 breast

Measured: growth

COc1cc(C2C(C(=O)OCc3ccccc3)=C(C)Nc3nc4ccccc4n32)cc(OC)c1OC (centres undefined)
active: MDA-MB-435 melanoma -34.7% | MCF7 breast 7.08% | HCT-116 colon 2.8% | MDA-MB-468 breast -38%
inactive: T-47D breast 55.6% | BT-549 breast 14.2% | SW-620 colon 31.4% | HCC-2998 colon 27.8% | KM12 colon 38%

CN1CCc2c(sc3ncnc(N/N=C/c4cccc(Cl)c4Cl)c23)C1
inactive: BT-549 breast 63.3% | MDA-MB-435 melanoma 39.3% | KM12 colon 88% | MDA-MB-468 breast 33.2%
active: T-47D breast -6.02% | SW-620 colon -36.9% | MCF7 breast -39.1% | HCT-116 colon -82.8% | HCC-2998 colon 6.03%

COc1ccc(N=Nc2c(N)nn3c(N)c(C#N)c(-c4ccc(F)cc4)nc23)cc1
inactive: T-47D breast 55.7% | BT-549 breast 49.3% | MDA-MB-435 melanoma 86.2% | SW-620 colon 88.6% | MCF7 breast 57.1% | HCT-116 colon 46.4% | HCC-2998 colon 66.7% | KM12 colon 56.7% | MDA-MB-468 breast 46.7%

Cn1cc(-c2cc(N)n3nc(-c4c[nH]c5ccc(F)cc45)cc3n2)c2cccnc21
active: T-47D breast -59.7% | BT-549 breast -73.6% | MDA-MB-435 melanoma -76.6% | SW-620 colon -66.4% | MCF7 breast -53.8% | HCT-116 colon -91.4% | HCC-2998 colon -100% | KM12 colon -66% | MDA-MB-468 breast -92.9%

CCOC(=O)/C(F)=C/C1CC1C1CCN(C(=O)OC(C)(C)C)CC1 (centres undefined)
inactive: T-47D breast 74.6% | BT-549 breast 125% | MDA-MB-435 melanoma 105% | SW-620 colon 101% | MCF7 breast 83.9% | HCT-116 colon 99.1% | HCC-2998 colon 111% | KM12 colon 102% | MDA-MB-468 breast 94.8%

CS(=O)(=O)c1ccc(-n2nc(C(=O)NCc3ccccc3)cc2-c2ccc(Cl)cc2)cc1
inactive: T-47D breast 66.6% | BT-549 breast 143% | MDA-MB-435 melanoma 91.7% | SW-620 colon 99.8% | MCF7 breast 70.1% | HCT-116 colon 69.6% | HCC-2998 colon 99.4% | KM12 colon 89.2% | MDA-MB-468 breast 86.7%

COc1c2c(cc3c1C(CCc1ccccc1)N(C)CC3)OCO2 (centres undefined)
active: T-47D breast -22.3% | BT-549 breast -28.8% | MDA-MB-435 melanoma 5.73% | SW-620 colon 1.49% | MCF7 breast -34.4% | HCT-116 colon 3.07% | HCC-2998 colon -31.5% | KM12 colon -28.3% | MDA-MB-468 breast -61.8%

COC(=O)c1cc(C(=O)C(F)(F)F)n2c3ccccc3c3ccccc3c12
inactive: T-47D breast 64.4% | BT-549 breast 85.9% | MDA-MB-435 melanoma 96.2% | SW-620 colon 83.9% | MCF7 breast 80.8% | HCT-116 colon 48% | HCC-2998 colon 108% | KM12 colon 100% | MDA-MB-468 breast 60.8%

COc1ccc(C(=O)C[n+]2cccc3c4ccccc4ccc32)cc1
active: MDA-MB-468 breast 2.93%
inactive: T-47D breast 38.2% | BT-549 breast 33.2% | MDA-MB-435 melanoma 37.5% | SW-620 colon 36.4% | MCF7 breast 18.1% | HCT-116 colon 29.8% | HCC-2998 colon 48.5% | KM12 colon 34.9%

Cc1ccccc1Nc1nnc(-c2c[nH]c3ccccc23)o1
inactive: T-47D breast 39.7% | BT-549 breast 17.7% | SW-620 colon 19.6% | MCF7 breast 21.8% | HCT-116 colon 19.3% | HCC-2998 colon 11.3% | KM12 colon 25%
active: MDA-MB-435 melanoma -47.2% | MDA-MB-468 breast -35.5%

Cc1cccc(/C=C/c2ccc(NC(=S)NCCCCN(C)C)cc2)c1
active: T-47D breast -67.8% | BT-549 breast -72.6% | MDA-MB-435 melanoma -90% | SW-620 colon -85.3% | MCF7 breast -73.7% | HCT-116 colon -45.1% | HCC-2998 colon -92.7% | KM12 colon -48.6% | MDA-MB-468 breast -83.5%

OCCn1cc(-c2nc3ccc4[nH]ncc4c3c3c2CCCC3)cn1
inactive: T-47D breast 43.5% | BT-549 breast 30.5% | MDA-MB-435 melanoma 12.4% | SW-620 colon 21.6% | MCF7 breast 39.3% | HCT-116 colon 24% | HCC-2998 colon 54% | KM12 colon 18.8%
active: MDA-MB-468 breast 3.83%

N#CCc1nnc(NC(=O)c2ccc(-n3c(=O)[nH]c4ccccc4c3=O)cc2)s1
inactive: T-47D breast 100% | BT-549 breast 109% | MDA-MB-435 melanoma 106% | SW-620 colon 104% | MCF7 breast 90.6% | HCT-116 colon 103% | HCC-2998 colon 108% | KM12 colon 121% | MDA-MB-468 breast 121%

O=C(c1ccc(O)cc1)C1[C@H](c2ccc(Cl)cc2)[C@@H](c2ccccc2)NC12C(=O)Nc1ccccc12 (some centres undefined)
active: BT-549 breast -50.7% | MDA-MB-435 melanoma -34% | SW-620 colon -12.7% | MCF7 breast -6.29% | HCT-116 colon -76.8% | HCC-2998 colon -61.1% | KM12 colon -13.7% | MDA-MB-468 breast -45.2%
inactive: T-47D breast 11.7%

CCCCNc1ccc2c3c(cccc13)C(=O)N(c1cccc(-c3nn(-c4ccccc4)cc3-c3nc4ccccc4s3)c1)C2=O
inactive: T-47D breast 101% | BT-549 breast 117% | MDA-MB-435 melanoma 106% | SW-620 colon 105% | MCF7 breast 109% | HCT-116 colon 98.9% | HCC-2998 colon 119% | KM12 colon 108% | MDA-MB-468 breast 97.7%

CC1=C(C(=O)OCc2ccccc2)C(c2cccc3ccccc23)n2c(nc3ccccc32)N1 (centres undefined)
inactive: T-47D breast 30.2% | BT-549 breast 25% | SW-620 colon 23.7% | MCF7 breast 12.7% | HCT-116 colon 17.7% | HCC-2998 colon 57% | KM12 colon 19.1%
active: MDA-MB-435 melanoma -45.5% | MDA-MB-468 breast -42.5%

CS(=O)(=O)Nc1cccc(-n2cnc3cc(-c4ccc(O)cc4)ccc32)c1
active: MDA-MB-435 melanoma -37.6% | MDA-MB-468 breast 6.92%
inactive: T-47D breast 49.1% | BT-549 breast 49.9% | SW-620 colon 46.2% | MCF7 breast 23.6% | HCT-116 colon 33.5% | HCC-2998 colon 63.9% | KM12 colon 26.6%

COc1cccc(NC(=O)c2ccc(NC(=O)CCl)s2)c1
inactive: T-47D breast 26.2% | BT-549 breast 27.2% | HCC-2998 colon 80.6% | KM12 colon 42.4%
active: MDA-MB-435 melanoma 2.66% | SW-620 colon 3.86% | MCF7 breast 5.63% | HCT-116 colon -27.4% | MDA-MB-468 breast -14.7%

O=C(Nc1ccc(S(=O)(=O)N2CCCCC2)cc1)C(Cl)Cl
inactive: T-47D breast 101% | BT-549 breast 124% | MDA-MB-435 melanoma 109% | SW-620 colon 109% | MCF7 breast 101% | HCT-116 colon 105% | HCC-2998 colon 124% | KM12 colon 104% | MDA-MB-468 breast 118%

CCCn1c(NC(=O)c2cccc(C(N)=O)c2)nc2cc(CN3CCCCC3)ccc21
inactive: T-47D breast 86.6% | MDA-MB-435 melanoma 101% | SW-620 colon 113% | MCF7 breast 71.5% | HCC-2998 colon 116% | KM12 colon 22.8% | MDA-MB-468 breast 82.5%
active: BT-549 breast -10.8% | HCT-116 colon 5.91%

COc1ccc(CCC2NCCc3c(Br)c4c(c(OC)c32)OCO4)cc1 (centres undefined)
inactive: T-47D breast 31.2%
active: BT-549 breast -19% | MDA-MB-435 melanoma -64.5% | SW-620 colon 2.69% | MCF7 breast 3.82% | HCT-116 colon 4.11% | HCC-2998 colon -23.2% | KM12 colon 3.9% | MDA-MB-468 breast -18.1%
